Source: PubChem BioAssay (NCI)
Compounds without any hit were thinned out: in the full panel of roughly 83,000, 20% have a hit.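 Treatment: one concentration, 48 hours, 96-well format. Scoring: percent growth, with anything below 10 considered active.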 A number with no mark means an inactive call. Active and inactive are the calls of the source.

System: UACC-62 melanoma
Assay: NCI-60 one-dose screen, 48 h (100 = growth as untreated, 0 = no growth, -100 = all killed)
Conditions: 10 µM unless noted

**Q.** With `C=CC(=O)N1CCC(Oc2cc3c(Nc4ccc(Cl)c(Cl)c4F)ncnc3cc2OC)CC1` as the molecule, how does the growth read?
**A.** 20.7%

**Q.** `FC(F)(F)c1ccc(CNc2ccc(Cc3c[nH]c4ncc(Cl)cc34)cn2)cn1` was tested. Which growth did it give?
**A.** 6.74% (active)

**Q.** With `O=S1(=O)OC(c2cc(Cl)c(O)c(Br)c2)(c2cc(Cl)c(O)c(Br)c2)c2ccccc21` as the molecule, how does the growth read?
**A.** 97.1%

**Q.** Which growth does the source give for `CC(C)(C)OC(=O)N1CCC(O)[C@@H](O[Si](c2ccccc2)(c2ccccc2)C(C)(C)C)[C@H]1/C=C/c1ccccc1` (stereo partly drawn) here?
**A.** 57.1%

**Q.** For `Cc1cn(-c2cc(NC(=O)c3ccc(C)c(Nc4nccc(-c5cccnc5)n4)c3)cc(C(F)(F)F)c2)cn1`, which growth is on record?
**A.** 9.88% (active)

**Q.** How did the growth turn out when `Cc1cnc(Nc2ccc(OCCN3CCCC3)cc2)nc1Nc1cccc(S(=O)(=O)NC(C)(C)C)c1` was run?
**A.** -23.1% (active)

**Q.** How did the growth turn out when `Cc1cccc(C)c1N1C(c2ccccc2)=NNC12C=CC(=O)c1c(O)cccc12` (stereo not drawn) was run?
**A.** 24.5%

**Q.** With `C=CC(=O)Nc1cccc(Nc2nc(Nc3ccc(N4CCN(C(C)=O)CC4)cc3OC)ncc2C(F)(F)F)c1` as the molecule, how does the growth read?
**A.** 11.1%

**Q.** `COc1ccc(/C(C)=C(\c2ccc(Cl)cc2)c2ccc(OCCN3CCCCCC3)cc2)cc1` was tested. Which growth did it give?
**A.** 67.8%

**Q.** With `Cc1cc(C(=O)Nc2cc(Oc3ccc4nc(NC(=O)C5CC5)cn4n3)ccc2C)n(C)n1` as the molecule, how does the growth read?
**A.** -16.9% (active)

**Q.** Which growth does the source give for `CO[C@H](C(=O)N[C@@H](CCCCNC(=O)OCc1ccccc1)C(=O)OC(C)(C)C)[C@@H]1Cc2cc3cc(OC4CC(OC5CC(O)C(O)C(C)O5)C(O)C(C)O4)c(C)c(O)c3c(O)c2C(=O)[C@H]1OC1CC(OC2CC(OC3CC(C)(O)C(O)C(C)O3)C(O)C(C)O2)C(O)C(C)O1` (stereo partly drawn) here?
**A.** -62.7% (active)

**Q.** For `CCN(CCCOc1ccc2c(Nc3cc(CC(=O)Nc4cccc(F)c4)[nH]n3)ncnc2c1)CCOP(=O)(O)O`, which growth is on record?
**A.** 53.7%

**Q.** `CC/C=C\C[C@H]1C/C=C2/C(=O)C=C[C@@H]2C/C=C\CCCC(=O)O1` was tested. Which growth did it give?
**A.** -57.6% (active)

**Q.** How did the growth turn out when `Cc1cn(-c2cc(NC(=O)c3ccc(C)c(Nc4nccc(-c5cnccn5)n4)c3)cc(C(F)(F)F)c2)cn1` was run?
**A.** 26.4%

**Q.** For `COc1cc2ncnc3c2cc1OCCCCCN(C)Cc1ccc(Br)cc1N3`, which growth is on record?
**A.** 43.8%

**Q.** `C[C@@]1(C(=O)Nc2ccc(F)nc2)CCCN1c1nc(Nc2cc(C3CC3)[nH]n2)c2cccn2n1` was tested. Which growth did it give?
**A.** 17.5%

**Q.** Which growth does the source give for `C[C@]12O[C@H](C[C@]1(O)CO)n1c3ccccc3c3c4c(c5c6ccccc6n2c5c31)CNC4=O` here?
**A.** -49.9% (active)

**Q.** For `CCN1CCN(CCCN(C[C@H]2Cc3ccccc3CN2)[C@H]2CCCc3cccnc32)CC1`, which growth is on record?
**A.** 106%

**Q.** For `COCc1c(-c2ccc(NC(=O)Nc3cc(C(F)(F)F)ccc3F)c(F)c2)c2c(N)ncnn2c1CN1CCOCC1`, which growth is on record?
**A.** -38.8% (active)

**Q.** Which growth does the source give for `COc1cc2cc(NCc3ccc(F)cc3)nc(C)c2cc1OC` here?
**A.** 27.8%

**Q.** With `CC(=O)C1=C(C)NC(SCc2nnc(-c3ccc(C)cc3)o2)=NC1c1ccc(F)cc1` (stereo not drawn) as the molecule, how does the growth read?
**A.** 84.6%

**Q.** For `N#CC[C@H](C1CCCC1)n1cc(-c2ncnc3[nH]ccc23)cn1`, which growth is on record?
**A.** 82%

**Q.** With `Cc1ccc(-[n+]2c3cc(N)c(C)cc3nc3cc(C)c(Nc4ccccc4)cc32)cc1` as the molecule, how does the growth read?
**A.** -73.5% (active)

**Q.** `COc1cc2cc(NCc3ccc(Cl)cc3)nc(C)c2cc1OC` was tested. Which growth did it give?
**A.** 8.46% (active)

**Q.** `CC(=O)c1cnc2ccc(-c3cc(Cl)c(O)c(Cl)c3)nc2c1NC1CCC(CN(C)C)CC1` (stereo not drawn) was tested. Which growth did it give?
**A.** -70.9% [2.5 µM] (active)

**Q.** For `CCN(CC)c1cc2oc3cc(N)cc(=N)c-3nc2cc1C`, which growth is on record?
**A.** 30.8%

**Q.** `CO[C@H]1C[C@@H]2CC[C@@H](C)[C@@](O)(O2)C(=O)C(=O)N2CCCC[C@H]2C(=O)O[C@H]([C@H](C)C[C@@H]2CC[C@@H](O)[C@H](OC)C2)CC(=O)[C@H](C)/C=C(\C)[C@@H](O)[C@@H](OC)C(=O)[C@H](C)C[C@H](C)\C=C/C=C/C=C/1C` was tested. Which growth did it give?
**A.** 39.2%

**Q.** For `COc1cccc(NC(=O)Nc2ccc(Nc3ncnc4sc5c(c34)CCN(C(=O)CCl)C5)cc2)c1`, which growth is on record?
**A.** 94.8%

**Q.** `CCN(CC)CCNC(=O)c1c(C)[nH]c(/C=C2\C(=O)Nc3ccc(F)cc32)c1C` was tested. Which growth did it give?
**A.** -63.6% (active)

**Q.** How did the growth turn out when `CO[C@@H](C)Cn1c(=O)n(C)c2cnc3ccc(-c4cncc(C(C)(C)O)c4)cc3c21` was run?
**A.** -37.6% (active)

**Q.** How did the growth turn out when `Cc1c(N)ccc(-c2ccc(N)c(C)c2S(=O)(=O)O)c1S(=O)(=O)O` was run?
**A.** 105%

**Q.** How did the growth turn out when `CNC(=O)c1cc(Oc2ccc(NC(=O)Nc3ccc(Cl)c(C(F)(F)F)c3)c(F)c2)ccn1` was run?
**A.** -41.9% (active)

**Q.** For `COCCOc1cnc2ccn([C@H](C)c3nnc4c(F)cc(-c5cnn(C)c5)cn34)c(=O)c2c1`, which growth is on record?
**A.** 20.7%

**Q.** How did the growth turn out when `N#Cc1c(-c2ccc(Cl)cc2)csc1NC(=O)Nc1cccc(C(F)(F)F)c1` was run?
**A.** 12.5%

**Q.** With `CC(=O)C1CC(C)CCC1C(C)C` (stereo not drawn) as the molecule, how does the growth read?
**A.** 85.3%

**Q.** For `O=C(COc1cccc(/C=C2\Cc3ccc(Cl)cc3C2=O)c1)Nc1nccs1`, which growth is on record?
**A.** 84.2%

**Q.** With `O=C(Cn1ccnc1)Nc1ccc(-c2nc3ccccc3s2)cc1` as the molecule, how does the growth read?
**A.** 82.9%

**Q.** Which growth does the source give for `CN1CCC(CNc2ccc3ncc(-c4cccc(OC(F)(F)F)c4)n3n2)CC1` here?
**A.** -95% (active)
